Source: PubChem BioAssay (NCATS)
Records with an inconclusive call do not appear. Activity calls are given as the source filed them. Unless noted, calls follow the shape of the dose curve; as a rule, active = well fitted curve in the direction sought with a large enough effect; inconclusive = small, poorly fitted or top-dose-only effect, or another doubt; inactive = no such curve, though single readings can be large; an effect the other way counts as inactive or inconclusive.

What was measured:
[1] = target: Lysosomal acid glucosylceramidase (Homo sapiens) (UniProt P04062); assay: Glucocerebrosidase-p2 (AID 348; in the data active = potency below about 10 µM; also: potency is read from the fitted curve at half-maximal effect); settings: purified GBA, blue fluorogenic substrate, 40 min
How it was run: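 Compounds titrated from 0.6 nM upwards against 0.2 nM enzyme in pH 5.9 citric acid/KH2PO4, taurocholate, tween-20; blue fluorogenic substrate 80 uM, 40 min room temperature, stopped and read Ex 365/Em 440 for AC50.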

[2] = AP1 Signaling Pathway (AID 357; active = well fitted curve in either direction with a large enough effect, not every such curve was filed as active;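 also: ME-180 reporter cells stimulated with EGF at its EC50 level; % is scaled to controls: 0 for no effect and ±100 for the full control effect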); settings: ME-180 AP-1-bla reporter, EGF-induced, beta-lactamase ratio, 5 h; at 7.69 µM (top of the series) unless noted
How it was run: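 Beta-lactamase reporter under AP-1 response element, ME-180 background. Stimulus: EC50 EGF. Compound exposure 5 h, 37 °C. Detection: CCF4, 2.5 h RT, 460/530 nm. Values: AC50 from titration.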

[3] = target: Cytochrome P450 1A2 (Homo sapiens) (UniProt P05177); assay: p450-cyp1a2 (AID 410; calls by dose curve; also: potency is read from the fitted curve at half-maximal effect;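 as to activity change, negative = inhibition: -100% = full effect of reference inhibitor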); settings: recombinant CYP1A2, luciferin-ME demethylation, luminescence; series mostly up to 57 µM
How it was run: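 20nM CYP1A2 with 100uM Luciferin-ME (at Km) in 100mM KPO4; compound preincubated 10 min, NADPH regeneration added, 60 min at room temperature. Luciferin quantified by luminescence after detection reagent; normalized to 57 uM furafylline.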

[4] = NFAT Signaling Pathway (AID 444; active = well fitted curve in either direction with a large enough effect, not every such curve was filed as active;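 also: carbachol stimulus at about its EC50 of 1 µM final; % is scaled to controls: 0 for no effect and ±100 for the full control effect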); settings: Jurkat NFAT-bla M1, carbachol, beta-lactamase ratio, 5 h; at 7.69 µM (top of the series) unless noted
How it was run: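 Jurkat cells carrying an NFAT-driven β-lactamase reporter and co-transfected muscarinic M1 receptor were treated with compound plus carbachol (1 uM final, an EC50 level) for 5 h at 37 °C. CCF4 loading followed for 1 h at RT; 460/530 nm ratio gave %activity.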

[5] = Stat Signaling Pathway (AID 446; active = well fitted curve in either direction with a large enough effect, not every such curve was filed as active;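 also: ME-180 cervical cancer cells given 40 pM IL-6 alongside compound; SIE-controlled beta-lactamase reporter measured as 460/530 nm FRET emission ratio; % is scaled to controls: 0 for no effect and ±100 for the full control effect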); settings: ME-180 SIE beta-lactamase reporter, IL-6 stimulated, 5 h; at 7.69 µM (top of the series) unless noted
How it was run: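 Screening format detects activators and inhibitors alike: ME-180 SIE-bla cells stimulated at 40 pM IL-6 for 5 hrs with compound, then dual-emission beta-lactamase read at 405 nm excitation.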

[6] = target: Glucocorticoid receptor (Homo sapiens) (UniProt P04150); assay: GR-GFP Redistribution (AID 450;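 active = compounds whose dose series gives a full or clear partial fitted curve of increased nuclear translocation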; also: potency is read from the fitted curve at half-maximal effect); settings: U2OS GR-GFP nuclear translocation, laser cytometry, 2 h
[7] = target: Glucocorticoid receptor (Homo sapiens) (UniProt P04150); assay: GR-EFC Redistribution (AID 451; calls by dose curve; also: potency is read from the fitted curve at half-maximal effect); settings: CHO-K1 GR-EFC translocation, beta-gal luminescence, 2 h
How it was run: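 CHO-K1 cells stably expressing nuclear-localized β-gal enzyme acceptor and GR fused C-terminally to the enzyme donor fragment; ligand-driven nuclear translocation restores β-gal by complementation. Compounds titrated up to 46 uM final, 2 h at 37 °C; luminescence read.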

[8] = target: Mitogen-activated protein kinase 10 (Mus musculus) (UniProt Q61831); assay: JNK3 AlphaScreen Assay (AID 530; active = well fitted curve in either direction with a large enough effect, not every such curve was filed as active;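 also: kinase came from lysate of stimulated human HepG2 cells; signal reports phosphorylation of biotinylated GST-cJun 1-79 at Ser73 with 10 µM ATP; % is scaled to controls: 0 for no effect and ±100 for the full control effect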); settings: JNK3 lysate, c-Jun phosphorylation; series mostly up to 57.1 µM
How it was run: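 Inhibitors reduce antibody binding to phosphorylated biotin-cJun, lowering AlphaScreen luminescence. Lysates from HepG2 cells pre-activated by IL-1beta plus TNF-alpha supplied JNK3; compounds were titrated.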

[9] = target: 3',5'-cyclic-AMP phosphodiesterase 4B (Homo sapiens) (UniProt Q07343); assay: qHTS Assay for Inhibitors of PDE-IV (AID 607; active = well fitted activation curve with a large enough effect in the main read-out, with a control signal flat, not every such curve was filed as active; also: % of control where 0% means no effect); settings: HEK293 ACTOne CNG channel cells, membrane potential fluorescence; series mostly up to 22.9 µM
How it was run: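 The readout is membrane depolarisation from a cAMP-sensing CNG channel, detected with a potential dye at ex 535/em 590. Cells were HEK293-derived (endogenous PDE-IV) at 1000 cells/well, titrated up to 22.9 uM final.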

[10] = target: Cytochrome P450 3A4 (Homo sapiens) (UniProt P08684); assay: qHTS Assay for Activators of Cytochrome P450 3A4 (AID 885); settings: recombinant CYP3A4, Luciferin-PPXE luminescence, 60 min; series mostly up to 57.1 µM; also: nearly all actives have a fitted effect of over 65% in size
How it was run: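 Steps: enzyme/substrate mix dispensed; compound added, 10 min RT; NADPH regeneration solution added, 60 min RT; luciferin detection buffer stops reaction; 20 min later luminescence measured.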

[11] = qHTS Assay for Lipid Storage Modulators (AID 1519; calls by dose curve); settings: Drosophila S3 cells, BODIPY lipid droplet/cell ratio, laser cytometry, cells loaded with oleic acid; for activity change, negative = inhibition: at 57.5 µM (top of the series)
How it was run: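 Cells seeded at 5,000 per well were treated with compounds over a concentration series and loaded with oleic acid (400 uM, as added). Lipid droplet fluorescence (488 nm excitation, 500-530 nm channel) was read by laser-scanning cytometry and normalized to 20 uM Triacsin C.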

[12] = target: Dual specificity protein kinase CLK4 (Homo sapiens) (UniProt Q9HAZ1); assay: qHTS Assay for Inhibitors of CDC-like Kinase 4 (Kinase-Glo Assay) (AID 1770); settings: recombinant Clk4, Kinase-Glo ATP depletion luminescence; series mostly up to 66.7 µM; also: nearly all actives have a fitted effect of over 65% in size; also: potency is read from the fitted curve at half-maximal effect
How it was run: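 Clk4 25 nM, RS peptide 100 uM, ATP 1 uM, pH 7.5 Tris, 10 mM MgCl2, 2.5 mM DTT; 4.5 h RT; ATP depletion read by Kinase-Glo luminescence.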

[13] = target: Dual specificity protein kinase CLK4 (Homo sapiens) (UniProt Q9HAZ1); assay: qHTS Assay for Inhibitors of CDC-like Kinase 4 (ADP-Glo Assay) (AID 1771); settings: recombinant CLK4, ADP-Glo luminescence; series mostly up to 80 µM; also: nearly all actives have a fitted effect of over 70% in size; also: potency is read from the fitted curve at half-maximal effect
How it was run: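 25 nM Clk4 with 100 uM RS repeat peptide and 1 uM ATP (final) in buffer with 2 mM MgCl2, 0.5 mM EGTA, 2.5 mM DTT, 0.01% Triton X-100; 1 h at room temperature; ADP-Glo luminescence for ADP formed.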

[14] = target: Ubiquitin carboxyl-terminal hydrolase 1 (Homo sapiens) (UniProt O94782); assay: Inhibitors of USP1/UAF1: Pilot qHTS (AID 504865); settings: purified USP1/UAF1, Ub-rhodamine cleavage fluorescence; series mostly up to 54.9 µM;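 also: rhodamine fluorescence freed from ubiquitin-rhodamine substrate followed over time; top concentration of the series differs between compounds; % is scaled to controls: 0 for no effect and ±100 for the full control effect; nearly all actives have a fitted effect of over 35% in size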
How it was run: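 Enzyme-free wells gave the negative control, while test wells held 1nM USP1/UAF1 preincubated with compound for 15 min at room temperature. Ub-Rho at 150nM final started the reaction, and fluorescence at 480/540 nm was recorded kinetically.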

[15] = target: Dual specificity protein kinase CLK4 (Homo sapiens) (UniProt Q9HAZ1); assay: qHTS Assay for Inhibitors of CDC-like Kinase 4 (ADP-FP Assay) (AID 1795); settings: Transcreener ADP fluorescence polarization; series mostly up to 50 µM; also: nearly all actives have a fitted effect of over 60% in size; also: potency is read from the fitted curve at half-maximal effect
How it was run: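 Kinase activity was followed as ADP output, converted from fluorescence polarization with a calibration curve. Reactions ran one hour at low ATP (1 uM) with RS peptide substrate.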

[16] = target: Cytochrome P450 3A4 (Homo sapiens) (UniProt P08684); assay: qHTS Assay for Inhibitors and Substrates of Cytochrome P450 3A4 (AID 884); settings: recombinant CYP3A4, Luciferin-PPXE luminescence; series mostly up to 57.1 µM; also: potency is read from the fitted curve at half-maximal effect; nearly all actives have a fitted effect of over 50% in size
How it was run: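 20 nM human CYP3A4 with 25 uM Luciferin-PPXE (at KM) in 200 mM KPO4, preincubated 10 min with compound; NADPH regeneration started a 60 min RT reaction. Luciferin detected by luminescence, normalized to 57 uM ketoconazole as full inhibition.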

[17] = qHTS Assay for Identification of Small Molecule Agonists for Hypoxia Response Element Signaling Pathway (AID 914; active = well fitted activation curve with a large enough effect in the signal ratio, with a control signal flat, not every such curve was filed as active; the % refers to the signal ratio; also: % of control where 0% means no effect); settings: ME-180 (cervical carcinoma) HRE-bla reporter, beta-lactamase ratio, CoCl2, 17 h; activation: stronger effect = higher value
How it was run: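 Reporter activity (beta-lactamase, CCF4 460nm/530nm ratio) in HRE-bla ME-180 cells is recorded after 17 h compound exposure with EC50 CoCl2 at 37 degrees Celsius. AC50 values come from titration data.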

[18] = measured here: cell count channel max response
[19] = measured here: lipid channel max response

Sequence of Lysosomal acid glucosylceramidase (Homo sapiens) (P04062 whole entry, looked up): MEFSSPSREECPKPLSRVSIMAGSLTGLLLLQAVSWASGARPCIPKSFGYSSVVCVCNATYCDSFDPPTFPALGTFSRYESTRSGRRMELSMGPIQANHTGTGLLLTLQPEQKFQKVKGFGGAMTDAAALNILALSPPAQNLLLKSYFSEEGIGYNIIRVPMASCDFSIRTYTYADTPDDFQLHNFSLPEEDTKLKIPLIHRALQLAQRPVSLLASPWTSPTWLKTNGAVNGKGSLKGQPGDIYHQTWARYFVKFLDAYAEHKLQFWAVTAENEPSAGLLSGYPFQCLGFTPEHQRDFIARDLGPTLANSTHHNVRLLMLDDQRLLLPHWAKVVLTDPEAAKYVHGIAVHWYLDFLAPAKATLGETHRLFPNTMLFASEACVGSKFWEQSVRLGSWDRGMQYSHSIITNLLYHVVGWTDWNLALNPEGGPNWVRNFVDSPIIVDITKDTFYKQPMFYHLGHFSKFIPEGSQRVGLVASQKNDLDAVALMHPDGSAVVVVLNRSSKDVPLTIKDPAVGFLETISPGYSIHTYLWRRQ
Sequence of Cytochrome P450 1A2 (Homo sapiens) (P05177 whole entry, looked up): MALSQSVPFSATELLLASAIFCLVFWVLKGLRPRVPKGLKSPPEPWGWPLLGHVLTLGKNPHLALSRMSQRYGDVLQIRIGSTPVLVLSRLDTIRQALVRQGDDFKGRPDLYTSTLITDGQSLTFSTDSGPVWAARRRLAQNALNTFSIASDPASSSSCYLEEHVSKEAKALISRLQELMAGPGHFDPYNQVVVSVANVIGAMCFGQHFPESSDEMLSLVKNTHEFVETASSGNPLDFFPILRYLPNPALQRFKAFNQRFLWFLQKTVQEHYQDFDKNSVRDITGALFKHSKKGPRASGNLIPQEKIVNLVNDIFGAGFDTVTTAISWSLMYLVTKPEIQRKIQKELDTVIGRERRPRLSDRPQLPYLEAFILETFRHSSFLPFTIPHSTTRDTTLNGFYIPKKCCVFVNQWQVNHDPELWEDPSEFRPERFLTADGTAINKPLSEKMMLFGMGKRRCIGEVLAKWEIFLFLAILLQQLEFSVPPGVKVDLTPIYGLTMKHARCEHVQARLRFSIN
Sequence of Dual specificity protein kinase CLK4 (Homo sapiens) (Q9HAZ1 whole entry, looked up): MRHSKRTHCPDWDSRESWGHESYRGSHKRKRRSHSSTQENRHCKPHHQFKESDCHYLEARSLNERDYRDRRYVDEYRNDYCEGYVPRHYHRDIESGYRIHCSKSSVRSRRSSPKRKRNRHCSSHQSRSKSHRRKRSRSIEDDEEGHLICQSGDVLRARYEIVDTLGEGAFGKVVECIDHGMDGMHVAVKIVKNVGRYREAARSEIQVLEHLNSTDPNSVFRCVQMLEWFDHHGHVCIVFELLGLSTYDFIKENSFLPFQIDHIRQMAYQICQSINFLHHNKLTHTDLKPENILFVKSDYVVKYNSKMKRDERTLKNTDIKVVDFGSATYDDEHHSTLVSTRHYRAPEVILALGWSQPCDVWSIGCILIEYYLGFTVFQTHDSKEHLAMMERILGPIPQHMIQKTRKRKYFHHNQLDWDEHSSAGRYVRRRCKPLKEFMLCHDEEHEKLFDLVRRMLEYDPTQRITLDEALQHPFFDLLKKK
Sequence of Ubiquitin carboxyl-terminal hydrolase 1 (Homo sapiens) (O94782 whole entry, looked up): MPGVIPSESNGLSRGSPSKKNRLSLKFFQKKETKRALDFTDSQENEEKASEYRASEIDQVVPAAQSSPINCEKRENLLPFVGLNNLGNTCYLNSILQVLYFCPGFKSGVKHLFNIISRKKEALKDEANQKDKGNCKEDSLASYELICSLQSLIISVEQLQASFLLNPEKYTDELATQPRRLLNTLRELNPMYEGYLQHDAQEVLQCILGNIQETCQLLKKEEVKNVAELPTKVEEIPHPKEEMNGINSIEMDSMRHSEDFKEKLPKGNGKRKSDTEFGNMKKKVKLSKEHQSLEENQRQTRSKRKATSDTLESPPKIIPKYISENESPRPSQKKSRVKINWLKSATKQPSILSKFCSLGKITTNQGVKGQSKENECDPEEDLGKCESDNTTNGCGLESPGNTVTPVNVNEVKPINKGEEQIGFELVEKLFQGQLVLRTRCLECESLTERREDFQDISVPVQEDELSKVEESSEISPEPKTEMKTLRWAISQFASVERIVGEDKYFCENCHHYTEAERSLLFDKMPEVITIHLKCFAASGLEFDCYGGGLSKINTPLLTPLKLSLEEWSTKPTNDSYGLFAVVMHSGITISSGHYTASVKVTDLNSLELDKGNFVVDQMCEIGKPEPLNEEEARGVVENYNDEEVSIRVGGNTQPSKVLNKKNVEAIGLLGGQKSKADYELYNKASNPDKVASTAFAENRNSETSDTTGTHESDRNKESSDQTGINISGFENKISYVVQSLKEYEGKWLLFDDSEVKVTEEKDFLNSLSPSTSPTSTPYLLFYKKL
Sequence of Glucocorticoid receptor (Homo sapiens) (P04150 whole entry, looked up, the tested form may be a part): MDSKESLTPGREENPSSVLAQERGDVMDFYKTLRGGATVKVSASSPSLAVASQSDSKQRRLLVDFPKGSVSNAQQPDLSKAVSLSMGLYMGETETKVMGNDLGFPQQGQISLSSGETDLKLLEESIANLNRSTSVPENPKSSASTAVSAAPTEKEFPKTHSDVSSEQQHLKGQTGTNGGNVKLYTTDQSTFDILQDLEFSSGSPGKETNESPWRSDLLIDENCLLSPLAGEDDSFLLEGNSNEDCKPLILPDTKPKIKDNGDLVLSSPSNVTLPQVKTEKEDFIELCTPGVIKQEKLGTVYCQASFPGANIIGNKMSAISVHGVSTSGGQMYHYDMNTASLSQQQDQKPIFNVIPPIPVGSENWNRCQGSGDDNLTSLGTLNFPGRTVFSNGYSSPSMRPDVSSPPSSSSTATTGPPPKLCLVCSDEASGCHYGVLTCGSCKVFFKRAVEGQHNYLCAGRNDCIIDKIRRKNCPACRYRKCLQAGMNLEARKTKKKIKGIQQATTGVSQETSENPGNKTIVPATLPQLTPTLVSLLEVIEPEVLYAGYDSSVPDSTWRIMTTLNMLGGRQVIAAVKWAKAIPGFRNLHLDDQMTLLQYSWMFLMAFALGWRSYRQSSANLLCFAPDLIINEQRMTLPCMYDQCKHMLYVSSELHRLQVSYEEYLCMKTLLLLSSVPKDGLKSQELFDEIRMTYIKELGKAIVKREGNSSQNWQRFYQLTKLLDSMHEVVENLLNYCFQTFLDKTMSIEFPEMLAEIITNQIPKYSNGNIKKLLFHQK
Sequence of Cytochrome P450 3A4 (Homo sapiens) (P08684 whole entry, looked up): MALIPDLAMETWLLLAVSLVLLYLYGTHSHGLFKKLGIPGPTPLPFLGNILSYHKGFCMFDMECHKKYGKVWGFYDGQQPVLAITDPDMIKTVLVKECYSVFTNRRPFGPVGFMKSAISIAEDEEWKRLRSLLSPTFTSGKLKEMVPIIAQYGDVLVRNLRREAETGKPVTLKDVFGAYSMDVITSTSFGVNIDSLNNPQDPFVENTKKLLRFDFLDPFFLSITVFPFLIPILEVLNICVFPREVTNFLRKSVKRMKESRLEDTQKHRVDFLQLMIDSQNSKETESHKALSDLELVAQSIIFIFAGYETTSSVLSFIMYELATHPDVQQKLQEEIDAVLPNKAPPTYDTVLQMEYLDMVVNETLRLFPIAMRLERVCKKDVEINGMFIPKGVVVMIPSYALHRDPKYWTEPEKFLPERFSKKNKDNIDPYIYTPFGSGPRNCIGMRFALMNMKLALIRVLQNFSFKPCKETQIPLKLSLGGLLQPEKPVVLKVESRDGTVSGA
Sequence of 3',5'-cyclic-AMP phosphodiesterase 4B (Homo sapiens) (Q07343 whole entry, looked up): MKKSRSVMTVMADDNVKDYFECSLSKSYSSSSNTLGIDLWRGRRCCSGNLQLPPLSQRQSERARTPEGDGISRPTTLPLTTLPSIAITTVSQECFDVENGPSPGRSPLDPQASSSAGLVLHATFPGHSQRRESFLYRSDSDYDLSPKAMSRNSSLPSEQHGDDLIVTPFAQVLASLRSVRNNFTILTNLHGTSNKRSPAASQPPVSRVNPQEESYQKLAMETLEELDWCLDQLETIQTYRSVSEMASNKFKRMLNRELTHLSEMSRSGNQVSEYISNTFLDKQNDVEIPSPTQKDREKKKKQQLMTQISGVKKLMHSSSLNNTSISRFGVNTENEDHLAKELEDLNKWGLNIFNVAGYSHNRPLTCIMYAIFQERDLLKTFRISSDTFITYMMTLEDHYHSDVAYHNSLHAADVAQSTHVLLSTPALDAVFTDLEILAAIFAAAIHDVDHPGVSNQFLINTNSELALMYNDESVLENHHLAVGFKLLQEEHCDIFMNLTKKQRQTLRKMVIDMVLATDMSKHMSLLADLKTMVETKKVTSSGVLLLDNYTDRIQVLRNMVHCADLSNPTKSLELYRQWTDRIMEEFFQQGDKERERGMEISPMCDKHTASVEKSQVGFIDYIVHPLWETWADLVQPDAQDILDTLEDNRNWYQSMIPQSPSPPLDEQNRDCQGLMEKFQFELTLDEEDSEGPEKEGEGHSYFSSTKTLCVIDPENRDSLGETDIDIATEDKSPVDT

Structure (SMILES) | Potency [1] | activity change, negative = inhibition [2] | Potency [3] | activity change, negative = inhibition [4] | activity, negative = inhibition [5] | Potency [6] | Potency [7] | Potency [8] | Potency [9] | Potency [10] | activity change, negative = inhibition [11] | max response [11, 18] | max response [11, 19] | Potency [12] | Potency [13] | Potency [14] | Potency [15] | Potency [16] | activation [17]
CN1CCN(c2ncncc2-c2ccc(N(C)C)cc2)CC1 | > 11.4 µM (inactive) | -1.37% (inactive) | 12.6 µM (active) | 6.42% (inactive) | 3.73% (inactive) | > 46 µM (inactive) | > 46 µM (inactive) | inactive | inactive | inactive | 2.46% (inactive) | 19.8% | 21.2% | inactive | inactive | inactive | – | – | –
Cc1nc2cnc(N3CCN(C)CC3)nc2n(C2CC2)c1=O | > 11.4 µM (inactive) | -13.1% (inactive) | – | -3.47% (inactive) | -9.11% (inactive) | > 9.22 µM (inactive) | > 46 µM (inactive) | inactive | – | – | 3.22% (inactive) | 14.4% | 16.3% | inactive | – | inactive | inactive | – | –
O=c1c(-c2cccs2)nc2cnc(N3CCNCC3)nc2n1C1CC1 | > 11.4 µM (inactive) | 5.15% (inactive) | 2 µM (active) | 0.706% (inactive) | 14.5% (inactive) | > 9.22 µM (inactive) | > 46 µM (inactive) | inactive | inactive | inactive | 1.95% (inactive) | 1.24% | -0.825% | inactive | – | inactive | inactive | 6.31 µM (active) | –
CN(C)Cc1ccccc1-c1cc(NCc2ccccc2)ncn1 | – | -0.0154% (inactive) | inactive | – | 12.3% (inactive) | – | > 46 µM (inactive) | inactive | – | – | 4.72% (inactive) | 6.7% | 9.63% | inactive | inactive | inactive | inactive | – | –
COc1cccc(-c2ccc3ncnc(NCCN4CCOCC4)c3c2)c1 | – | -12.4% (inactive) | – | – | -15.6% (inactive) | > 46 µM (inactive) | > 46 µM (inactive) | inactive | – | – | -1.99% (inactive) | -14.3% | -15.9% | 1.78 µM (active) | 1 µM (active) | inactive | 0.631 µM (active) | – | -14.8% (inactive)
COc1cccc(Cn2c(=O)c(C)nc3cnc(Nc4cccc(OC)c4)nc32)c1 | > 11.4 µM (inactive) | -28.7% (inactive) | – | 19% (inactive) | -18.7% (inactive) | > 9.22 µM (inactive) | > 46 µM (inactive) | inactive | – | – | -5.29% (inactive) | 11.9% | 6.74% | inactive | – | inactive | inactive | – | –
